Paper PMC12864922, “TDP-43 directly inhibits mRNA accumulation in neurites through modulation of mRNA stability”
Over roughly 9,900 sequences, “r (bound/input frequency ratio)” has its median near 0.7; the highest 2% begin near 6.5. Many of the other results were omitted from the sample, so the highest values are more common in it than they were.

B1: ENSMUSG00000004113.485|Cacna1b (ssRNA)
RNA: GGGAGUUCUACAGUCCGACGAUCGCUUCGAUAUCCGCAUGCUACCUUUGACUAGUUUGCUGCCUGAAUAAUAUUUACAAACUAAACUUUGGAUUCUGCUCUUGUUUCUACAAUGAUUUUUUGUAUAAAGCAAAGUCCUUGGAUUAAAUAAAAACAACCCAAAAAAAAAAUCAAAAUCAAAACCCAGGAUGCAACUGGGUGAUACCUGAGGACAGUGUGUCUCAGUGCGUCGGUGGAGAGGGUAUACUGCCAGGAGAGCUCAAGAAAAAUUGAGAACUUCAGCAAAGUGCCUGUGAGCACUUGGCUCUUGCGGUCGCACUAGUGUGGAAUUCUCGGGUGUCAAGG
B2: ENSMUSG00000035202.103|Lars2|4:8 (ssRNA)
RNA: GGGAGUUCUACAGUCCGACGAUCGCUUCGAUAUCCGCAUGCUAGCUACACACUCCAGUGUCUUUUACCAUCACAGGCCCUGGCUCUGUGCUACCUCCCUAGAAUACCUGUGGUUCAUCACCUUCAGCUCACACUCCAUUCAGACAAUGCUCACUUAGGCCUACAAGCAAGGGAGAGGCUUAAGCACAAGGUCUUUAAGCUUGAUACUGUGCCUGGUCUCAAUGCCUAGAAAUUCCAACUUAACUGUCGCUAUCAUAAAGGAUUUUAAAUUUUUUUACAAGUGAGAACCUAGCAUGUCAAGGUCCUCUUGCGGUCGCACUAGUGUGGAAUUCUCGGGUGUCAAGG
B3: ENSMUSG00000022095.200|Fam160b2 (ssRNA)
RNA: GGGAGUUCUACAGUCCGACGAUCGCUUCGAUAUCCGCAUGCUACCACCUCUCGAAGCCGGGCACAGGUUGCCAGGAGGUGACAUGAAAGAGGAGGAAACUCCAUGACCUCUACAUCCCCCGCAGUCCUCCCAGCGGGGGAGGACUUCUCUGCUGCUCCGAAGAACAUCAUGCACUCCUGUGUGUGUGUGUGAGUGUGUGUGUGUGUGUGUGUGUGUGUGUGUGUGUAUGUGUGUGUAUAUGUGUGUGUGUGUGUGUAUGUGUGUGUGUGUGUGUGAGUGAGUGUGUGUGUGUGUGUGUGUGUGCUCUUGCGGUCGCACUAGUGUGGAAUUCUCGGGUGUCAAGG
B4: ENSMUSG00000022095.202|Fam160b2 (ssRNA)
RNA: GGGAGUUCUACAGUCCGACGAUCGCUUCGAUAUCCGCAUGCUAGCCGGGCACAGGUUGCCAGGAGGUGACAUGAAAGAGGAGGAAACUCCAUGACCUCUACAUCCCCCGCAGUCCUCCCAGCGGGGGAGGACUUCUCUGCUGCUCCGAAGAACAUCAUGCACUCCUGUGUGUGUGUGUGAGUGUGUGUGUGUGUGUGUGUGUGUGUGUGUGUGUAUGUGUGUGUAUAUGUGUGUGUGUGUGUGUAUGUGUGUGUGUGUGUGUGAGUGAGUGUGUGUGUGUGUGUGUGUGUGUGAGUGUGUGUGCUCUUGCGGUCGCACUAGUGUGGAAUUCUCGGGUGUCAAGG
B5: ENSMUSG00000022095.199|Fam160b2 (ssRNA)
RNA: GGGAGUUCUACAGUCCGACGAUCGCUUCGAUAUCCGCAUGCUACCCAUGCCACCUCUCGAAGCCGGGCACAGGUUGCCAGGAGGUGACAUGAAAGAGGAGGAAACUCCAUGACCUCUACAUCCCCCGCAGUCCUCCCAGCGGGGGAGGACUUCUCUGCUGCUCCGAAGAACAUCAUGCACUCCUGUGUGUGUGUGUGAGUGUGUGUGUGUGUGUGUGUGUGUGUGUGUGUGUAUGUGUGUGUAUAUGUGUGUGUGUGUGUGUAUGUGUGUGUGUGUGUGUGAGUGAGUGUGUGUGUGUGUGUGCUCUUGCGGUCGCACUAGUGUGGAAUUCUCGGGUGUCAAGG

These binders were tested against TDP-43 (Homo sapiens, UniProt Q13148 1-414) (assay: RNA Bind-n-Seq with designed 260-mer pool; 25 mM Tris-HCl, 150 mM KCl, 3 mM MgCl2, BSA (printed 500 mg/mL), 20 units/mL SUPERase IN; pH not stated; 500 nM RNA pool, 1 h, 4 C; TDP-43 5, 50, 500 nM; high values mean tight binding). Conditions: protein: recombinant; tags: SBP (GST cleaved off with PreScission; pGEX-GST-SBP).
Sequence of TDP-43 (Q13148 whole entry): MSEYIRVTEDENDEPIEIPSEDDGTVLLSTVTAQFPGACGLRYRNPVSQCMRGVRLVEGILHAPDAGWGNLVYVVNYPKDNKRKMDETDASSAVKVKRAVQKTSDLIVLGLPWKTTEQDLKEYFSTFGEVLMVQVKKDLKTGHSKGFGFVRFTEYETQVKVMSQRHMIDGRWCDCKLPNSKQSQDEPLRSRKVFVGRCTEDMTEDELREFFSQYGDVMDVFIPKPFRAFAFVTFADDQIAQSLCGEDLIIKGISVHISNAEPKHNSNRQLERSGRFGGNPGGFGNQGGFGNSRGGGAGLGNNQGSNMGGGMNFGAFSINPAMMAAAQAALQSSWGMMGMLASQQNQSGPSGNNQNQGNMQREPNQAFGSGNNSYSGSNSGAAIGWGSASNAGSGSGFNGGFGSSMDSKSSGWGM
How it was run: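 Recombinant SBP-tagged TDP-43 at 5, 50 or 500 nM was captured on streptavidin beads, then incubated 1 h at 4 °C with 500 nM of an in vitro-transcribed 260-nt 3′ UTR oligo pool in 25 mM Tris-HCl, 150 mM KCl, 3 mM MgCl2, BSA and SUPERase IN. Bound RNA was washed, eluted with biotin, reverse transcribed, PCR-amplified and sequenced. Binding is R, each oligo's mapped-read-normalized abundance in the bound sample divided by its abundance in input. Duplicates used two independent protein batches.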
In the case of B1, the binding signal is reported as 0.542 R (bound/input frequency ratio). With B2 the binding signal was 0.427 R (bound/input frequency ratio). In the case of B3, the binding signal is reported as 7.08 R (bound/input frequency ratio). With B4 the binding signal was 7.21 R (bound/input frequency ratio). With B5 the binding signal was 8.67 R (bound/input frequency ratio).
